High-throughput results: PubChem BioAssay, Broad Institute
aSyn 5UTR act: Activators working through SNCA 5'UTR binding (MLPCN) | actives 7.1% (n = 300,000) | alpha-synuclein 5'UTR reporter, activators screen | activity score, % (tested at 7.5 µM), hits read low | AID 1814; in the data active means activity score below about -60%
* = called active by the depositor. A selection follows.

SMILES	aSyn 5UTR act
c1ccc(CCSc2nccn2-c2ccccc2)cc1	-121*
O=C(/C=C/c1ccc2ccccc2n1)c1cc(Cl)ccc1O	-69*
Cc1ccc2nc(-c3ccc(NC(=O)CCN4C(=O)c5ccccc5C4=O)cc3)sc2c1	-171*
O=C(NN=C1c2ccccc2-c2ccccc21)c1ccccn1	-134*
COc1ccc(-c2ccc(-c3nnc(-c4ccncc4)o3)cc2)cc1	-115*
CC(=O)N1CCC(=NNc2nc3ccccc3s2)CC1	-215*
O=C(NC(=S)NC1CCCCC1)c1ccccc1	-95*
Fc1ccc(OCc2nc(-c3cccs3)no2)cc1	-123*
Cc1ccc(N2C(=O)/C(=C/c3ccco3)SC2=S)cc1	-94*
CCOc1c(OC(C)=O)ccc(/C=C/c2ccc3cccc(OC)c3n2)c1[N+](=O)[O-]	-76*
CCC1(c2ccc(Cl)cc2)NC(=S)N(c2ccccc2)N1 (configuration not stated)	-71*
CCCOc1cccc(C(=O)Nc2ccc(Br)cc2F)c1	-161*
CC(=O)Nc1ccc(NC(=O)c2sc3nc4n(c(=O)c3c2C)CCCCC4)cc1	76
CCN(CC)S(=O)(=O)c1cc(C(=O)NC2CCCCC2)ccc1C	-111*
CC(C)c1ccc(/C=N/NC(=O)c2cccc(Cl)c2)cc1	-238*
O=C(Oc1ccc(-c2cnc3ccccc3n2)cc1)c1ccc(Br)o1	-117*
COc1ccc(Oc2ccc(/C=C/C(=O)c3ccc(O)cc3)cc2[N+](=O)[O-])cc1	-97*
CCOc1ccc(/C=N/Nc2ccccc2)cc1	-75*
COc1ccc(CCNC(=O)c2ccc3nc(N4CCCCC4)sc3c2)cc1OC	-131*
Cc1csc(NC(=O)c2ccc(Cl)nc2)n1	-93*
CCOc1ccc(/C=C2\SC(=S)N(CCCC(=O)NCCCN3CCOCC3)C2=O)cc1	84
O=C(CN1CCN(Cc2ccccc2Cl)CC1)N/N=C/C=C/c1ccco1	-77*
CCOC(=O)c1cc(-c2ccc(C)cc2)nc2nc(SC)[nH]c(=O)c12	49
Cc1ccc(C(=O)O/N=C(\N)Cc2cccs2)c(Cl)c1	-73*
CCOC(=O)c1c(CSC(=N)N)n(-c2ccccc2)c2cc(Br)c(OC(C)=O)cc12	-71*
SMILES	aSyn 5UTR act
O=C(Nc1ccc2c(c1)OCO2)c1ccc(COc2ccc3c(c2)CCC3)o1	-76*
c1csc(-c2cnc3ccccc3n2)c1	-108*
COc1ccccc1NC(=S)N/N=C/c1cccc(C)c1	-66*
O=C(CSC(=S)N1CCSCC1)c1ccccc1	-94*
Cc1ccc(CNc2ccc3c(c2)ncn3C)cc1	-170*
Cc1cccc(NC(=O)c2cc3ccccc3o2)c1	-272*
CCS(=O)(=O)N1Cc2ccccc2CC1C(=O)Nc1nccs1 (configuration not stated)	-167*
Clc1ccc(OCc2nc(-c3ccncc3)no2)c(Br)c1	-119*
Cc1c(C(=O)O)cccc1-c1ccc(C=O)o1	-80*
O=C(/C=C/c1cccs1)c1ccc(Br)cc1	-96*
Cc1ccc2nc3sc(C(=O)NCc4ccco4)c(N)c3cc2c1	-127*
CCOC(=O)C1(Cc2cccc(OC)c2)CCCN(C(=O)CNC(C)=O)C1 (configuration not stated)	-115*
O=C(O)c1ccc(COc2ccc3ccccc3c2)o1	-157*
CCOc1ccc(-c2noc(CCC(=O)O)n2)cc1	60
Cc1cc(-c2onc3ccc(Cl)cc23)ccc1O	-91*
Cc1cc(C(=O)COc2cccnc2[N+](=O)[O-])c(C)n1-c1ccccc1F	67
O=C(Cc1nc2ccccc2s1)c1ccc(O)cc1O	-147*
CC1CCN(C(=O)Cn2nnc(-c3cccs3)n2)CC1	-131*
CC(=O)n1c(Cl)c(NC(=O)CCl)c2ccccc21	-80*
Cc1ccc(NC(=O)ON=C2CCCC2)cc1	-205*
CC(C)(C)S(=O)(=O)c1cnc2c(-c3ccc(Cl)cc3)cnn2c1N	-78*
Cc1cc(-c2n[nH]c(=S)n2/N=C/C(Cl)=C/c2ccccc2)n[nH]1	-164*
O=C(N/N=C1/CC2C=CCC12)c1cccs1 (configuration not stated)	-75*
CC(=O)c1ccc(OCc2ncc(C(F)(F)F)cc2Cl)cc1	-81*
Cc1ccc(N=Cc2sccc2C)cc1C	-111*
SMILES	aSyn 5UTR act
O=C(c1ccc(Cl)cc1)c1coc2ccc(O)cc12	-128*
O=C(Nc1nc(-c2ccccn2)cs1)C1CCCC1	-97*
COc1cccc(C(=O)NC(=O)Nc2cc(C)on2)c1	-94*
COc1ccc(C(=O)Nc2ccc(N3CCN(C)CC3)cc2)cc1OC	-82*
CCCCN(C)C(=O)CCC(=O)Nc1ccc2nc(N3CCOCC3)cc(C)c2c1	-76*
Cc1nc2cc3ccccc3cc2c(=O)[nH]1	-112*
Oc1ccccc1-c1cc(-c2cccc(F)c2)n[nH]1	-234*
O=C1c2ccccc2C(=O)C1c1ccnc2ccccc12	89
COC(=O)c1ccc(NC(=O)c2ccccc2SC)cc1	-67*
COc1ccc(OC(=O)NCCc2ccccc2)cc1	-134*
CCCCc1nc2cc(C(=O)N(C)C3CCOCC3)ccc2o1	-165*
COc1cccc(C(=O)/C=C/Nc2cccc(O)c2)c1	-87*
Cc1ccc(NC(=O)c2ccc(OC(=S)N3CCOCC3)cc2)cc1	-75*
COc1ccc(-c2csc(NC(=O)CSc3n[nH]c(N)n3)n2)cc1	-123*
Nc1nc(Nc2cccc(F)c2)nc2ccccc12	-196*
CN(C)c1ccc(NC(=O)Nc2cccc(Cl)c2)cc1	-138*
N=C(N)SCc1nc2ccccc2c(=O)n1-c1ccccc1	-95*
COc1ccc(/C=N/Nc2nnc(-c3ncc[nH]3)c3ccccc23)cc1	-203*
Cc1cccc2c1OCC/C2=N\NC(=O)COc1ccccc1Cl	-79*
c1ccc(Nc2cccc(Nc3ccccc3)n2)cc1	-125*
C=CCn1c(N)c(C(=O)Nc2ccc(C)cc2)sc1=S	-149*
Cn1c(=O)n(/N=C/c2ccccc2)c2ccccc21	-107*
CCOC(=O)c1sc(NC(=O)C(C)(C)C)cc1C	-166*
C/C(N)=C(/C#N)C(=O)COC(=O)c1cc(C)n(-c2ccc(F)cc2)c1C	-109*
CN1C(=O)/C(=C\c2ccc(N(C)C)cc2)OC1=S	-67*
SMILES	aSyn 5UTR act
Cc1ccc(CN=C(N)Nc2nc(C)cc(C)n2)cc1	117
Cc1ccc(C(=O)NCCc2nnc(SCC(=O)Nc3nc(-c4ccccc4)cs3)n2C)cc1	-65*
c1ccc(-c2onc(-c3ccco3)c2-c2ccc3[nH]ccc3c2)cc1	-65*
CCc1nc2c(c(=O)c3ccccc3n2C)c(=O)n1CCc1ccc(OC)cc1	74
CCOc1ccc2[nH]c3c(NCC(C)C)ncnc3c2c1	-99*
O=C(COC(=O)[C@@H]1CCCN1S(=O)(=O)c1ccc(Cl)cc1)NCC(F)(F)F	31
CCOc1ccc(NC(=O)c2ccccn2)cc1	104
Cc1ccc2nc(/C(C#N)=C/c3cn[nH]c3-c3ccc(F)cc3)[nH]c2c1	-175*
C/C(=N/Nc1ccnc2cc(Cl)ccc12)c1ccc(O)cc1	-118*
Cc1cc(/C=C2\SC(=S)N(C)C2=O)c(C)n1-c1cccc(O)c1	-71*
O=C(Nc1ccc2c(c1)OCO2)c1cnccn1	-106*
N#Cc1c(NC(=O)CSc2ncn[nH]2)sc2c1CCCCC2	82
CCOc1ccccc1-n1nnnc1SCc1nc2ccccc2s1	-233*
Cc1ccccc1NC(=O)CSC1=C(C#N)C(c2ccsc2)CC(=O)N1 (configuration not stated)	-84*
